Measured values from ChEMBL document CHEMBL3988442, “University of Dundee, Small-Polar-MMV Screening Library” (2021).
Screen size: about 69,000 compounds; about 950 (1.4%) showed an effect of 50% or more. The sample holds strong results, similar compounds and a random draw of the others, so the mix is not that of the screen.

These compounds were tested on Mycobacterium tuberculosis (assay: Cornell M. t heat shock assay; note: in the data most compounds retested in dose-response had high values).
Assay type: functional, organism-based
Design: dose or concentration left out as unconfirmed
For `CO[C@@H]1CCN(C(=O)c2ccsc2)[C@@H]2CN(CC3CC3)C[C@@H]21.O=C(O)C(F)(F)F`, the “Percent Effect” value was 9.15%. `Cn1cc(CN2CCCC(O)C2)c(-c2ccccc2F)n1` (stereo not drawn) was tested, and the “Percent Effect” value was 14.46%. With `Cl.NCc1cc(-c2ccccc2)n2nccc2n1` the “Percent Effect” value was -2.564%. For `Cc1ccc(CN2CCC3(CC2)CN(c2cnn(C)c2)C(=O)CO3)o1.O=C(O)C(F)(F)F`, the “Percent Effect” value was -7.35%. For `CCc1nnc(CN(C)c2cc(C)nc3c(C)c(C)nn23)o1`, the “Percent Effect” value was -40%. For `Cc1cccc2nc(CN3CCCC3Cn3cccn3)cn12` (stereo not drawn), the “Percent Effect” value was 71.56%. With `CCCC1CN(CCOc2ccccc2)C(=O)c2cccnc2O1` (stereo not drawn) the “Percent Effect” value was -5.894%. `NC(=O)N1CC[C@H](O)[C@@H]1Cc1cccnc1.O=C(O)C(F)(F)F` was tested, and the “Percent Effect” value was -3.918%. In the case of `CS(=O)(=O)NCCn1ccc(-c2cccs2)n1`, the “Percent Effect” value is reported as 0.1994%. For `CC(NCCCN1CCCC1=O)c1ccc(F)cc1N(C)C` (stereo not drawn), the “Percent Effect” value was 87.91%. For `CN1CCCCc2c1nc1c(c2N)CCC1.O=C(O)c1cc([N+](=O)[O-])ccc1Cl`, the “Percent Effect” value was -19.05%. In the case of `COc1ccc(CNC(Cc2ccsc2)c2ccc(C)cn2)c(OC)c1` (stereo not drawn), the “Percent Effect” value is reported as 104.3%. For `COCCNC(=O)Cn1c(-c2cccc(F)c2)nc(C)c(CCO)c1=O`, the “Percent Effect” value was 66.78%. For `COCCN1CCN(CCS(=O)(=O)C(F)(F)F)CC1C` (stereo not drawn), the “Percent Effect” value was 105.5%. With `Cc1nnc([C@@]23CCO[C@@H]2CCN(S(C)(=O)=O)C3)o1` the “Percent Effect” value was -10.32%. In the case of `CNC(=O)CN1CCCC12CCN(C(=O)c1ccc(F)cc1)CC2.O=C(O)C(F)(F)F`, the “Percent Effect” value is reported as -33.92%. `CCn1c(C2CCCN2Cc2noc(C(C)(C)C)n2)nc2ccccc21` (stereo not drawn) was tested, and the “Percent Effect” value was 50.31%. In the case of `Cl.O=C(C1CCC1)N1C[C@@H](c2ccsc2)[C@@H]2CN(C3CCCCC3)CC[C@@H]21`, the “Percent Effect” value is reported as -50.24%. With `Cc1cnc(CNC(=O)[C@@]23CCO[C@@H]2CCN(c2ncccn2)C3)cn1` the “Percent Effect” value was 39.63%. In the case of `COCCN1C[C@H]2CC[C@@H]1CN(Cc1nc3ccccc3n1C)C2`, the “Percent Effect” value is reported as 78.75%. With `Cl.O=C(C1CCC1)N1C[C@@H](c2ccsc2)[C@@H]2CN(C3CCCC3)CC[C@@H]21` the “Percent Effect” value was -4.778%. For `Cc1nc(-c2ccc(F)c(F)c2)cc(C2CCNCC2)n1.Cl`, the “Percent Effect” value was -7.049%. In the case of `CCc1c(C)nc(SCc2ccccn2)[nH]c1=O`, the “Percent Effect” value is reported as 33.29%. For `CCc1cn[nH]c1C1CCN(c2cc(C)c3cc(OC)ccc3n2)CC1`, the “Percent Effect” value was 2.652%. For `CN(C)S(=O)(=O)c1ccc(-c2nc(C#N)c(NC3CC3)o2)o1`, the “Percent Effect” value was 78.01%. For `C1CCC(CN2Cc3nnn(CC4CC4)c3C(COCC3CC3)C2)C1.O=C(O)C(F)(F)F` (stereo not drawn), the “Percent Effect” value was 40.48%. For `Clc1cc(CN2CCCC(Cn3cncn3)C2)c2ncccc2c1` (stereo not drawn), the “Percent Effect” value was -4.966%. In the case of `COc1cccc(OC)c1CN1CC(O)CN(S(C)(=O)=O)CC1=O` (stereo not drawn), the “Percent Effect” value is reported as 55.83%. `Cc1nc(NCc2ccc(C)o2)cc(C2CCNCC2)n1` was tested, and the “Percent Effect” value was -22.33%. For `O[C@@H]1CN(CC2=Cc3cc(Cl)ccc3OC2)CC[C@H]1N1CCCCCC1`, the “Percent Effect” value was 85.47%. For `CCS(=O)(=O)CCNc1nc(C2CCCC2)nc2c1cnn2C`, the “Percent Effect” value was -23.34%. For `Cc1ccc(N2CCO[C@H]3CN(CC4CC4)C[C@H]32)nn1.O=C(O)C(F)(F)F.O=C(O)C(F)(F)F`, the “Percent Effect” value was -7.487%. `O=C(NC[C@]12COC[C@H]1CN(Cc1cccnc1)C2)C1CCC1.O=C(O)C(F)(F)F.O=C(O)C(F)(F)F` was tested, and the “Percent Effect” value was 24.22%. In the case of `CCc1nnc(Nc2cccc(C3CCN(S(=O)(=O)N(C)C)CC3)n2)s1`, the “Percent Effect” value is reported as -4.928%. In the case of `O=C(C1CCCc2[nH]ncc21)N1CCCC2(C1)OCCO2` (stereo not drawn), the “Percent Effect” value is reported as 10.11%. `Cc1nn(C)cc1-c1cncn1CCc1ccc2c(c1)OCCO2.Cl` was tested, and the “Percent Effect” value was -2.438%. With `COCCN1CCOCC2(CCCN(Cc3cccc(F)c3)C2)C1.O=C(O)C(F)(F)F.O=C(O)C(F)(F)F` (stereo not drawn) the “Percent Effect” value was -14.36%. With `CC1CCN(c2ncc(-c3ccccc3F)c(-c3nccn3C)n2)CC1` the “Percent Effect” value was 17.54%. With `Clc1cncc(N2CCCC2c2nnc3n2CCCCC3)n1` (stereo not drawn) the “Percent Effect” value was -7.126%. With `COc1ccc(CNC(c2cccc(F)c2)c2cnn(C)c2)cc1` (stereo not drawn) the “Percent Effect” value was -3.342%. In the case of `CC(=O)c1cc(CN2C[C@H]3CC[C@@H]2CN(S(=O)(=O)N(C)C)C3)cs1`, the “Percent Effect” value is reported as -20.68%. `CS(=O)(=O)CCC(=O)Nc1cnn(-c2ccccc2Cl)c1` was tested, and the “Percent Effect” value was -2.43%. `CCN1CCC2(C=C(C(=O)NC3CC3)c3ccccc32)CC1.O=C(O)C(F)(F)F` was tested, and the “Percent Effect” value was -9.893%. In the case of `CCCc1nnc(N[C@H](C)c2ccc(OC)cc2)o1`, the “Percent Effect” value is reported as 32.03%. `CCc1ccc(CN2CCN(c3ncc(Cl)cn3)CC2)nc1` was tested, and the “Percent Effect” value was 68.7%. With `Cl.O=C(CCc1cccc(C2CCNCC2)n1)N1CCCCC1` the “Percent Effect” value was -1.304%. With `O=C(O)C(F)(F)F.c1cn2c(n1)CN(Cc1ccsc1)CC(Cn1cncn1)C2` (stereo not drawn) the “Percent Effect” value was -22.01%. In the case of `O=c1[nH]c(CCN2CCCCC2Cn2cccn2)nc2ccccc12` (stereo not drawn), the “Percent Effect” value is reported as 29.01%. In the case of `Cc1ccc(C(=O)N2CCc3c(CNc4ncccn4)cncc3C2)o1.Cl`, the “Percent Effect” value is reported as -7.52%. `Cc1ccsc1C(=O)N1CC2CC1(C(=O)NCC1CC1)C2` was tested, and the “Percent Effect” value was -11.04%. With `NC1(c2nc(-c3ccccc3)cc(=O)[nH]2)CCCCC1` the “Percent Effect” value was 0.6123%. In the case of `Cc1nc(Nc2ncc(C)s2)cc(C2CCCN2)n1.Cl` (stereo not drawn), the “Percent Effect” value is reported as 6.055%. In the case of `Cc1nc(CN(C)C2CCN(Cc3ccc4ccccc4n3)C2)no1` (stereo not drawn), the “Percent Effect” value is reported as 86.18%. For `CC[C@]12CN3C[C@](C)(CN(C1)C3c1[nH]c(=O)[nH]c(=O)c1C)C2=O` (stereo partly drawn), the “Percent Effect” value was 68.87%. In the case of `CC(C)(CO)NCc1ccc(OCc2ccc3c(c2)OCCO3)cc1.Cl`, the “Percent Effect” value is reported as -22.54%. With `CN1CCC2(CC1)CC(NC(=O)c1csnn1)c1ccccc1O2.O=C(O)C(F)(F)F` (stereo not drawn) the “Percent Effect” value was 76.95%. In the case of `CCN(Cc1ccncc1)C(=O)CCn1c(C)cc2ccccc21`, the “Percent Effect” value is reported as 10.06%. In the case of `CC(Cn1ccnc1)NCc1cc(Br)c2c(c1)OCO2.Cl` (stereo not drawn), the “Percent Effect” value is reported as -15.88%. `Cc1ccc(CN(CCCO)Cc2nc3ccccc3[nH]2)s1` was tested, and the “Percent Effect” value was -17.57%. With `c1ccc2nc(N3CCOC(Cn4cncn4)C3)cnc2c1` (stereo not drawn) the “Percent Effect” value was -13.9%. For `C1CC(CN2C[C@H]3CC[C@@H]2CN(Cc2noc(C4CCCC4)n2)C3)C1`, the “Percent Effect” value was 69.475%. In the case of `CC(C)Oc1ncnc2c1CCN(Cc1ccco1)CC2.O=C(O)C(F)(F)F`, the “Percent Effect” value is reported as -23.01%. For `Cn1ncc2c1CN(Cc1cccnc1)CC2COCC1CC1.O=C(O)C(F)(F)F.O=C(O)C(F)(F)F.O=C(O)C(F)(F)F` (stereo not drawn), the “Percent Effect” value was -6.244%. For `CCn1ncc2c1C(COC)CN(Cc1ccc(F)cc1)C2.O=C(O)C(F)(F)F.O=C(O)C(F)(F)F` (stereo not drawn), the “Percent Effect” value was -13.12%. With `CCNC(=O)NCc1nn(CCN2CCCC2)c(=O)c2ccccc12` the “Percent Effect” value was 41.46%. `Cn1cc(C2COC3(CCN(C(=O)Cc4ccccc4)CC3)C2)cn1` (stereo not drawn) was tested, and the “Percent Effect” value was 32.13%. With `CS(=O)(=O)N[C@H]1CN(C(=O)c2cscn2)[C@@H]2CCCO[C@H]12` the “Percent Effect” value was -7.446%. `Cc1cnc(N2CCC3(CCN(Cc4csc(C)n4)C3=O)C2)nc1.O=C(O)C(F)(F)F` (stereo not drawn) was tested, and the “Percent Effect” value was -3.389%. For `Cc1nn(C)c(C)c1C1CCCN1Cc1nc(N)c2ccccc2n1` (stereo not drawn), the “Percent Effect” value was -13.27%. In the case of `CCC(=O)NCC(=O)NCC1CCN(c2cc(Cl)ccc2C)C1` (stereo not drawn), the “Percent Effect” value is reported as -4.009%. With `Cc1cc2nc(C(C)C)cc(NCC(c3ccccn3)N(C)C)n2n1` (stereo not drawn) the “Percent Effect” value was 107.7%. With `CC(C1CCN(Cc2c(Cl)cncc2Cl)CC1)N1CCOCC1` (stereo not drawn) the “Percent Effect” value was -44.11%. In the case of `O=C(O)C(F)(F)F.O=C1COC2(CCN(C(=O)c3ccco3)CC2)CN1Cc1cccnc1`, the “Percent Effect” value is reported as -2.228%. In the case of `CC(C)C(=O)N1CCN(Cc2ccccn2)CC2(CC(=O)N(C)C2)C1.O=C(O)C(F)(F)F.O=C(O)C(F)(F)F` (stereo not drawn), the “Percent Effect” value is reported as -3.72%. With `Cn1ccnc1CN(Cc1ccccn1)Cc1ccccc1Cl.O=C(O)CC(O)(CC(=O)O)C(=O)O` the “Percent Effect” value was 102.4%. With `Cc1ccc2c(n1)N(Cc1cccnc1)CCN(C(=O)C1CC1)C2.O=C(O)C(F)(F)F.O=C(O)C(F)(F)F` the “Percent Effect” value was -27.88%. For `CN1CCN(C(=O)Cn2nc(C(F)(F)F)c(Br)c2C2CC2)CC1`, the “Percent Effect” value was 82.35%. In the case of `O=C(NCc1cnn2cccnc12)c1cccc(CC2CCNCC2)c1`, the “Percent Effect” value is reported as 70.42%. For `COc1ccc(NC(=O)C2OC(c3cccs3)=NN2C(C)=O)cc1OC` (stereo not drawn), the “Percent Effect” value was 54.99%. For `O=C1NCC2(CCCN(C(=O)CCn3cnc4ccccc43)CC2)O1` (stereo not drawn), the “Percent Effect” value was -31.86%. `COC1CN(C(=O)COC(C)=O)CCC(=O)N(C)c2ccccc21` (stereo not drawn) was tested, and the “Percent Effect” value was 45.97%. With `Cc1noc(C)c1CCC(=O)N1CCN(CCn2cccn2)CC1` the “Percent Effect” value was -5.618%. `CNC(=O)[C@@]12CCO[C@@H]1CCN(S(=O)(=O)c1cccnc1)C2.O=C(O)C(F)(F)F` was tested, and the “Percent Effect” value was 3.091%. `CO[C@@H]1CN(c2ccccc2)S(=O)(=O)[C@@]12CCN(C(C)=O)C2` was tested, and the “Percent Effect” value was 16.02%. With `Cc1nc(N2CCOCC2)nc2c1CCN(Cc1nccn1C)CC2.O=C(O)C(F)(F)F` the “Percent Effect” value was -4.986%. `Cc1nc2ccccc2nc1CN1CCCCC1Cn1cncn1` (stereo not drawn) was tested, and the “Percent Effect” value was 12.5%. `Cc1ccc(N2CCO[C@H]3CN(Cc4ccc(F)cc4)C[C@H]32)nn1.O=C(O)C(F)(F)F.O=C(O)C(F)(F)F` was tested, and the “Percent Effect” value was -13.42%. For `Cc1cccn2cc(CN3CCCC(c4ccn[nH]4)C3)nc12` (stereo not drawn), the “Percent Effect” value was 23.59%. For `Cc1cnn(CC2CN(CCCS(C)(=O)=O)CCO2)c1` (stereo not drawn), the “Percent Effect” value was 7.266%. `CC(C)(O)CN1CCC(=O)N(Cc2ccco2)Cc2cc(F)ccc21` was tested, and the “Percent Effect” value was -9.768%. `Cc1ccc(N2CCO[C@H]3CN(Cc4cnn(C)c4)C[C@H]32)nn1.O=C(O)C(F)(F)F.O=C(O)C(F)(F)F` was tested, and the “Percent Effect” value was 3.052%. In the case of `O=C(N[C@@H]1CN(CC2CC2)[C@@H]2CCCO[C@@H]21)c1cscn1.O=C(O)C(F)(F)F`, the “Percent Effect” value is reported as 21.59%. In the case of `O=C(NC1CCC1)[C@@H]1C[C@@H]2CCN(Cc3cccs3)C[C@@H]2O1.O=C(O)C(F)(F)F`, the “Percent Effect” value is reported as 3.012%.
